Hits are enriched below; roughly 4.7% of the tested compounds scored in any of these assays.
Calb FLC: C. albicans growth modulation with fluconazole; actives 0.57% (n = 300,000); C. albicans CaCi-2 (fluconazole-resistant clinical isolate) + fluconazole, Alamar Blue growth, 48 h; growth inhibition, % (test concentration not listed);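 active = growth inhibition above about 58% in most replicates, limit read from the data, passing the limit was not always enough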;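 note: all wells also contain fluconazole at 8 µg/ml as a sub-toxic cotreatment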
tim10-1 inh: growth inhibitors of tim10-1 mutant yeast. S. cerevisiae tim10-1 ts strain growth, BacTiter-Glo, 24 h. inhibition, % at 20 µM. actives 2.2% (n = 330,000). AID 463190;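 active = inhibition of at least 40%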;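 note: mutant grown at 25 °C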
tim23-1 inh: tim23-1 yeast growth inhibition; S. cerevisiae tim23-1 growth, BacTiter-Glo luminescence, 24 h; inhibition, % at 20 µM; actives 1.3% (n = 330,000); AID 463212;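 active = growth inhibition of the mutant yeast at or above 50%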;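 note: temperature-sensitive mutant grown at 25 °C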
TIM10 inh: inhibits growth of TIM10 yeast strain; S. cerevisiae TIM10 strain growth, BacTiter-Glo luminescence, 24 h; inhibition, % at 10 µM; actives 1.4% (n = 330,000);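 active = inhibition of 40% or more at the single tested concentration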;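 note: wild-type TIM10 isogenic control strain grown at permissive 25 °C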
PfHsp90 yeast 2: growth inhibition of yeast expressing Plasmodium Hsp90. S. cerevisiae expressing PfHsp90, BacTiter-Glo ATP, 48 h; yeast lacking PDR1 and PDR3 efflux regulators. inhibition, % at 9.4 µM. actives 0.32% (n = 310,000). AID 504621;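 active = every replicate shows inhibition above about 80%, whatever the replicate mean, limit read from the data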
SKKanGAS inh: SKKanGAS growth inhibition; S. pyogenes SKKanGAS, kanamycin growth, BacTiter-Glo, 6 h; inhibition, % at 7.5 µM; actives 1.3% (n = 300,000);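 active = mean replicate score, as percent of positive control median, at least 50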;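 note: strain carries kanamycin resistance gene driven by streptokinase promoter and grows in 40 µg/ml kanamycin; loss of luminescence reflects streptokinase promoter inhibition or plain growth inhibition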
tim10-1 confirm: tim10-1 yeast growth inhibition, confirmed; AID 463213; actives 56% (n = 7,400); shares compounds with tim10-1 inh; inhibition, % at 20 µM; S. cerevisiae tim10-1 ts strain growth, BacTiter-Glo, 24 h;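 active = inhibition of yeast growth at or above a set limit in either of two repeat tests at 20 µM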;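 note: tim10-1 mutant grown at permissive 25 °C to find synthetic lethal compounds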
Numbers stand for hits; - = inactive; ? = inconclusive; . = no result given.

SMILES	Calb FLC	tim10-1 inh	tim23-1 inh	TIM10 inh	PfHsp90 yeast 2	SKKanGAS inh	tim10-1 confirm
Cc1nc2cc(NC(=O)NCc3ccco3)ccc2n1C	-	-	-	-	-	-	.
O=C(NCCSc1ccccc1)c1ccc(Br)cc1	-	-	-	-	-	-	.
c1cncc(-c2nc(NCc3ccco3)c3ccccc3n2)c1	-	41	-	-	-	-	37
CC(C)C1O/C(=N/C(=O)Nc2ccc(Cl)c(Cl)c2)NC1=O (stereo not given)	-	57	-	-	.	79	47
O=C(c1cc2cc(Cl)ccc2[nH]1)N1CCN(Cc2ccc3c(c2)OCO3)CC1	-	49	-	-	-	-	-
O=C(COc1ccc(S(=O)(=O)NC2CCCCC2)cc1)N1CCN(c2cccc(Cl)c2)CC1	-	46	-	-	-	-	-
CCN(CC)C(=O)c1c2c(nc3ccccc13)-c1ccccc1CC2	-	42	-	-	-	-	-
Cc1cccc(CCNC(=O)c2cccc3c2C(=O)N(C2CCCCC2)C3)c1	-	52	-	-	-	-	-
Cc1c(Cc2ccccc2)c(=O)oc2c(C)c(OCC(=O)N[C@@H](Cc3ccccc3)C(=O)O)ccc12	-	-	-	-	-	-	.
Cc1c(C)c2ccc(OCC(=O)N3CCN(C(=O)C4COc5ccccc5O4)CC3)cc2oc1=O (stereo not given)	-	-	-	-	-	-	.
Cc1cccc(C)c1OCC(=O)N(Cc1ccc(Cl)cc1)C1CCS(=O)(=O)C1 (stereo not given)	-	40	-	-	-	-	-
O=C(c1noc2c1CCCC2)N1CCC(CO)(Cc2ccccc2Cl)CC1	-	-	-	-	-	-	.
CCCc1ccc2oc(C(=O)N3CCC(C(N)=O)(N4CCCCC4)CC3)c(C)c2c1	-	42	-	-	-	-	-
COCCN(C(=O)C1=COCCO1)c1c(N)n(Cc2ccccc2)c(=O)[nH]c1=O	-	-	-	-	-	-	.
Fc1ccc(-n2nnnc2-c2cnc(-c3cccs3)nc2C(F)(F)F)cc1	-	40.5	-	-	.	-	-
Cc1cc(Nc2cccc(F)c2)nc(-c2ccccc2O)n1	-	43	-	-	-	-	43
CN(C)C(=S)Nc1cccc(C(F)(F)F)c1	-	-	-	-	-	-	.
O=C(/C=C/c1ccccc1)N(c1ccccn1)C1CCCCC1	-	43.2	-	-	-	-	-
O=[N+]([O-])c1cc(/C=N/O)ccc1Oc1cccc(Cl)c1	-	60.5	-	-	-	-	55.0
O=C(c1ccc2ncsc2c1)N1CCN(c2ccccc2Cl)CC1	-	48.9	-	-	-	-	37.8
COc1ccc(CCNC(=O)c2cc(S(=O)(=O)N3CCOCC3)ccc2F)cc1	.	-	-	-	.	.	.
S=C(Nc1ccccc1)Nc1ccc(OCc2ccc(Cl)cc2Cl)cc1	-	48	-	-	-	-	-
C/C(=N\NC(=O)CNc1cccc(C)c1)c1ccc(Br)s1	?	40	-	-	-	-	-
COc1cccc(-c2nnc(NC(C)=O)o2)c1	-	-	-	-	-	-	.
O=C(Cc1cccc2ccccc12)N/N=C/c1ccc(O)c([N+](=O)[O-])c1	-	-	-	-	-	-	.
SMILES	Calb FLC	tim10-1 inh	tim23-1 inh	TIM10 inh	PfHsp90 yeast 2	SKKanGAS inh	tim10-1 confirm
Cc1ccc(-c2cc(C(F)F)n3ncc(C(=O)N4CCc5ccccc5C4)c3n2)cc1	-	-	-	-	-	-	.
Cc1ccc(/C=N/Nc2ncc(Cl)cc2Cl)s1	-	42	-	-	-	-	-
Oc1c(C(Nc2nc3ccccc3s2)c2ccco2)ccc2cccnc12 (stereo not given)	?	43	-	-	131	107	-
CCOC(=O)C1=C(N)Oc2cc(O)ccc2C1c1cccc([N+](=O)[O-])c1 (stereo not given)	-	45.9	-	-	-	-	-
S=C(NCc1ccc(Cl)cc1Cl)NC1CCCCC1	-	41.9	-	-	-	-	-
CCc1ccc(-c2cc3c(=O)n(CC(=O)NCCCN4CCC(Cc5ccccc5)CC4)nc(C)n3n2)cc1	-	53	-	-	-	-	-
CNC(=S)NNC(=O)c1cc(-c2cccnc2)nc2ccccc12	-	49	-	-	-	-	40
CCn1ncc([N+](=O)[O-])c1C(=O)Nc1c(C)nn(Cc2ccc(F)cc2)c1C	-	-	-	-	-	-	.
FC(F)(F)c1nc(N2CCCC2)ncc1-c1nnnn1-c1ccc(Cl)cc1	-	40.4	-	-	-	-	-
C=CCn1c(SCc2ccccc2C#N)nnc1-c1cc(Br)ccc1O	-	44	-	-	-	-	-
CC(C)[C@H]1COCCS(=O)(=O)N1Cc1cccc(Cl)c1	-	-	-	-	-	-	.
COc1ccc(C(=O)NCCc2ccccc2F)cc1OC1CCN(C(C)=O)CC1	-	-	-	-	-	-	.
CN(C)CCCN(C(=O)c1ccc2c(c1)CCCC2)c1nc2cc3c(cc2s1)OCO3	-	42	-	-	-	-	-
CCC(=O)Oc1c(S(=O)(=O)c2ccc(C)cc2)c(C)nn1C(C)(C)C	-	43.7	-	-	-	-	-
CCc1cc(Cn2nc(-c3ccccc3)cc2C(=O)NCc2cccc(Br)c2)on1	.	-	-	-	-	.	.
OCCNC(=S)Nc1ccc(Cl)c(Cl)c1	-	-	-	-	-	-	.
O=C1c2ccccc2S(=O)(=O)c2cc(C(=O)N(c3ccccn3)c3ccccn3)ccc21	-	40.7	-	-	-	-	-
Cc1ccc(C)c(N2CCN(C(=O)c3cc4ccccn4n3)CC2)c1	-	41.3	-	-	-	-	34.5
CCCNC(=O)c1sc2c(c1C(=O)Nc1ccccn1)CCCC2	-	47	-	-	-	-	-
CC(=O)N(c1nnc(-c2cccc(C)c2)s1)C1CCCC1	-	-	-	-	-	-	.
CCn1c(SCC(=O)N(C)Cc2ccc(OC)c(F)c2)nc2cc(S(N)(=O)=O)ccc21	-	-	-	-	-	-	.
Cc1ccc(C)c(NC(=O)CN(C)C(=O)c2ccc3[nH]c4c(c3c2)CC(C)CC4)c1 (stereo not given)	.	-	-	-	.	-	.
CC1CN(S(=O)(=O)c2cc(C(=O)N(C)Cc3cccs3)ccc2Cl)CC(C)O1 (stereo not given)	.	-	-	-	-	.	.
Nc1nnc(-c2ccccc2)c(-c2ccccc2)n1	-	41	-	-	-	-	-
CCOC(=O)C1=C(COC(=O)C(C)(C)Oc2ccc(Cl)cc2)NC(=O)NC1C (stereo not given)	.	-	-	-	-	.	.
CC(C)(C)C(=O)CN1C(=O)NC2(CCCc3ccccc32)C1=O (stereo not given)	-	-	-	-	-	-	.
N#C/C(=C\c1ccccc1)C(=O)NNS(=O)(=O)c1ccc(Br)cc1	.	-	-	-	.	.	.
Cc1nn(-c2ccccc2)c2sc(C(=O)N3CCCCC3)cc12	-	-	-	-	-	-	.
O=C(O)c1cc(/C=C/c2ccc(N3CCOCC3)c([N+](=O)[O-])c2)nc2ccccc12	-	-	-	-	-	-	.

Source: PubChem (several laboratories)
